According to publication PMC5540273 (PLoS ONE, 2017):

Key:
Settings in all cases: concentration: 1 μM, replicates: in singlicate; n = 1
SNARK = test system: T1, SNARK
T1 construct: gene NUAK2

SNRK = test system: SNRK
SRC = test system: SRC
SRMS = test system: SRMS
SRPK1 = test system: SRPK1
SRPK2 = test system: SRPK2
SRPK3 = test system: SRPK3
STK16 = test system: STK16
STK33 = test system: STK33
STK35 = test system: STK35
STK36 = test system: STK36
STK39 = test system: STK39
SYK = test system: SYK
SgK110 = test system: SgK110
TAK1 = test system: T2, TAK1
T2 construct: gene MAP3K7

TAOK1 = test system: TAOK1
TAOK2 = test system: TAOK2
TAOK3 = test system: TAOK3
TBK1 = test system: TBK1
TEC = test system: TEC
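Note: KINOMEscan kinase panel screen.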

COC(=O)Nc1nc2ccc(Oc3ccc(NC(=O)Nc4cc(C(F)(F)F)ccc4F)cc3)cc2[nH]1.Cl [GW654607]
%Inh (SNARK): 0% | %Inh (SNRK): 0% | %Inh (SRC): 16% | %Inh (SRMS): 3% | %Inh (SRPK1): 61% | %Inh (SRPK2): 0% | %Inh (SRPK3): 13% | %Inh (STK16): 10% | %Inh (STK33): 73% | %Inh (STK35): 0% | %Inh (STK36): 0% | %Inh (STK39): 13% | %Inh (SYK): 29% | %Inh (SgK110): 55% | %Inh (TAK1): 94.7% | %Inh (TAOK1): 0% | %Inh (TAOK2): 0% | %Inh (TAOK3): 6% | %Inh (TBK1): 0% | %Inh (TEC): 0%

Cc1ccc(NC(=O)c2cccc(N3CCCCC3)c2)cc1-c1ccc(C(=O)NCC2CC2)cc1 [GSK1917008]
%Inh (SNARK): 0% | %Inh (SNRK): 0% | %Inh (SRC): 0% | %Inh (SRMS): 0% | %Inh (SRPK1): 32% | %Inh (SRPK2): 0% | %Inh (SRPK3): 23% | %Inh (STK16): 7% | %Inh (STK33): 0% | %Inh (STK35): 89% | %Inh (STK36): 0% | %Inh (STK39): 0% | %Inh (SYK): 20% | %Inh (SgK110): 0% | %Inh (TAK1): 0% | %Inh (TAOK1): 8% | %Inh (TAOK2): 0% | %Inh (TAOK3): 12% | %Inh (TBK1): 0% | %Inh (TEC): 0%

O=C(Nc1n[nH]c2nc(-c3ccccc3O)ccc12)C1CC1 [SB-711880]
%Inh (SNARK): 0% | %Inh (SNRK): 0% | %Inh (SRC): 0% | %Inh (SRMS): 0% | %Inh (SRPK1): 0% | %Inh (SRPK2): 0% | %Inh (SRPK3): 23% | %Inh (STK16): 15% | %Inh (STK33): 0% | %Inh (STK35): 57% | %Inh (STK36): 0% | %Inh (STK39): 0% | %Inh (SYK): 0% | %Inh (SgK110): 0% | %Inh (TAK1): 9% | %Inh (TAOK1): 9% | %Inh (TAOK2): 0% | %Inh (TAOK3): 0% | %Inh (TBK1): 27% | %Inh (TEC): 63%

Cc1cc(-c2c(-c3ccc(F)cc3)ncn2CCCN2CCOCC2)nc(N)n1 [SB-222517]
%Inh (SNARK): 0% | %Inh (SNRK): 0% | %Inh (SRC): 22% | %Inh (SRMS): 26% | %Inh (SRPK1): 0% | %Inh (SRPK2): 0% | %Inh (SRPK3): 19% | %Inh (STK16): 0% | %Inh (STK33): 0% | %Inh (STK35): 0% | %Inh (STK36): 18% | %Inh (STK39): 7% | %Inh (SYK): 26% | %Inh (SgK110): 40% | %Inh (TAK1): 3% | %Inh (TAOK1): 0% | %Inh (TAOK2): 38% | %Inh (TAOK3): 0% | %Inh (TBK1): 42% | %Inh (TEC): 0%

Cc1ccc(-c2ccc3occ(-c4ccc(S(C)=O)cc4)c3c2)nn1 (stereo not shown)
%Inh (SNARK): 0% | %Inh (SNRK): 0% | %Inh (SRC): 6% | %Inh (SRMS): 0% | %Inh (SRPK1): 0% | %Inh (SRPK2): 6% | %Inh (SRPK3): 0% | %Inh (STK16): 12% | %Inh (STK33): 0% | %Inh (STK35): 0% | %Inh (STK36): 0% | %Inh (STK39): 0% | %Inh (SYK): 5% | %Inh (SgK110): 0% | %Inh (TAK1): 0% | %Inh (TAOK1): 0% | %Inh (TAOK2): 0% | %Inh (TAOK3): 0% | %Inh (TBK1): 47% | %Inh (TEC): 0%

COc1cccc(C2=C(Nc3cccc(O)c3)C(=O)NC2=O)c1 [SB-390771]
%Inh (SNARK): 0% | %Inh (SNRK): 0% | %Inh (SRC): 0% | %Inh (SRMS): 0% | %Inh (SRPK1): 2% | %Inh (SRPK2): 0% | %Inh (SRPK3): 13% | %Inh (STK16): 100% | %Inh (STK33): 0% | %Inh (STK35): 0% | %Inh (STK36): 0% | %Inh (STK39): 8% | %Inh (SYK): 22% | %Inh (SgK110): 18% | %Inh (TAK1): 100% | %Inh (TAOK1): 10% | %Inh (TAOK2): 36% | %Inh (TAOK3): 9% | %Inh (TBK1): 30% | %Inh (TEC): 7%

Cc1ccc(Nc2ccnc(Nc3ccc(C)c(F)c3)n2)cc1O.Cl [GW582868]
%Inh (SNARK): 0% | %Inh (SNRK): 0% | %Inh (SRC): 86% | %Inh (SRMS): 0% | %Inh (SRPK1): 34% | %Inh (SRPK2): 7% | %Inh (SRPK3): 17% | %Inh (STK16): 11% | %Inh (STK33): 0% | %Inh (STK35): 99.5% | %Inh (STK36): 7% | %Inh (STK39): 18% | %Inh (SYK): 56% | %Inh (SgK110): 0% | %Inh (TAK1): 0% | %Inh (TAOK1): 0% | %Inh (TAOK2): 0% | %Inh (TAOK3): 0% | %Inh (TBK1): 16% | %Inh (TEC): 7%

CN1CCN(Cc2ccc(NC(=O)Nc3ccc(N(C)c4ccnc(Nc5ccc(CS(C)(=O)=O)cc5)n4)cc3)cc2)CC1.Cl [GW827654]
%Inh (SNARK): 59% | %Inh (SNRK): 10% | %Inh (SRC): 3% | %Inh (SRMS): 0% | %Inh (SRPK1): 92.3% | %Inh (SRPK2): 31% | %Inh (SRPK3): 82% | %Inh (STK16): 80% | %Inh (STK33): 0% | %Inh (STK35): 18% | %Inh (STK36): 49% | %Inh (STK39): 36% | %Inh (SYK): 84% | %Inh (SgK110): 0% | %Inh (TAK1): 89% | %Inh (TAOK1): 13% | %Inh (TAOK2): 0% | %Inh (TAOK3): 0% | %Inh (TBK1): 30% | %Inh (TEC): 9%
